# Assay outcomes (PubChem)
# CaV13 ICDI inh = Primary screen for inhibitors of IQ motif and Ca2+-dependent inactivation inhibitor domain binding in CACNA1D, Förster resonance energy transfer in living cells, …; HEK cells, CFP/YFP FRET ICDI-IQ, plate reader, 10 min; percent FRET-ratio fall versus neutral wells; 340,000 tested, 0.098% active; inhibition, % at 12.3 µM;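 active means mean replicate inhibition of at least 30% and at least 1% of replicates passing that level; inconclusive means only one of the two criteria is met; inactive means neither criterion is met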
# rRNA inh HTS = reduced GFP signal of wild-type E. coli, primary screen, bacterial rRNA inhibitor project, GFP/RFP fluorescence, OD600, single point | E. coli WT GFP vs humanized-ribosome RFP mutants, 24 h; hits give low values; DMSO median 0, no signal -100 | GFP signal change (wild-type ribosome), % (concentration not given with the values) | 350,000 tested, 1.6% active;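 active means significant combined selectivity score with lowered wild-type GFP, culture density cut under 30%, mutant RFP and density less affected; inactive means any of these conditions unmet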
# GSIS activator = GLuc luminescence reporter in INS-1E cells, primary screen for activators of glucose-dependent secretion of insulin; activation, % at 16.6 µM; INS-1E GLuc reporter insulin secretion, 2-3 h; 370,000 tested, 0.61% active; AID 743287, 2014;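 active means lowest replicate activation of at least 40%, so every replicate reaches that level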
# ERAP1 inh = human ERAP1 aminopeptidase inhibitors, primary screen, biochemical, single point, plate reader; Endoplasmic reticulum aminopeptidase 1 (Homo sapiens), Q9NZ08; recombinant ERAP1, Leu-AMC fluorescence, 60 min; inhibition, % at 10.7 µM; 340,000 tested, 0.15% active; AID 652197, 2013;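 active means mean replicate inhibition of at least 30%, or all replicates individually reaching that 30% level; inactive means mean below 30% and not every replicate reaching it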
# Target sequence (Q9NZ08 whole entry, looked up): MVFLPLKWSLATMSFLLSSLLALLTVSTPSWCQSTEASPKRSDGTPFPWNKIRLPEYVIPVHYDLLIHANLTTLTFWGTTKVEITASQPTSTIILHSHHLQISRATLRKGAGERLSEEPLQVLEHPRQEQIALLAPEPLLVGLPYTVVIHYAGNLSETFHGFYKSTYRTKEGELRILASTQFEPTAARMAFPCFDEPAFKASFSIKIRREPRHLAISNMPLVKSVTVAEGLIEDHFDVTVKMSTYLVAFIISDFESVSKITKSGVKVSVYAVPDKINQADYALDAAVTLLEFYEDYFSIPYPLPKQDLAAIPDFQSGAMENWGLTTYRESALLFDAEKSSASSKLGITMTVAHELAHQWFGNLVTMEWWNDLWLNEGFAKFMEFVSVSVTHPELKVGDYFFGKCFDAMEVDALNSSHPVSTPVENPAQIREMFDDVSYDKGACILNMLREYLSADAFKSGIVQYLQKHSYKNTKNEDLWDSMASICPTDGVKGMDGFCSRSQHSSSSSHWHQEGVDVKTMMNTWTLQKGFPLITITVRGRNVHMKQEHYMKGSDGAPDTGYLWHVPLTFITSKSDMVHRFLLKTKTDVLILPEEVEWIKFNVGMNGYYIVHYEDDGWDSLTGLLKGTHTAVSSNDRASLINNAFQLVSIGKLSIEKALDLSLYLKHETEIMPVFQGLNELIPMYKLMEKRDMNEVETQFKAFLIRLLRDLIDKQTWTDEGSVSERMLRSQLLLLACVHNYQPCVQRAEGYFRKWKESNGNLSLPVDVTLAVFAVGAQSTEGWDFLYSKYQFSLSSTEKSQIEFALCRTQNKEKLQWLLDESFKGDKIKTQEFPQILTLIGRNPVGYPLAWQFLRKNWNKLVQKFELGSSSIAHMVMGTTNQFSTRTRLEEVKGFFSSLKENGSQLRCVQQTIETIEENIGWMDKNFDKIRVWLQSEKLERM
# DENV2 CPE rescue = inhibitors of DENV2 cytopathic effect, primary screen, cell-based, plate reader, single concentration; AID 651640, 2012; CPE inhibition, % at 9.99 µM; DENV2-infected cells, cytopathic effect rescue; 350,000 tested, 1.7% active; in the data active means CPE inhibition above about 20%, passing the limit was not always enough; inconclusive means no clear call, values can overlap the other calls; tested in BHK-21 cells
# PGC1a acetyl inh = inhibitors of PGC1a acetylation signal, primary screen, cell-based, U2OS, AlphaScreen, inhibitor mode. 350,000 tested, 0.17% active. AlphaScreen anti-acetyl-lysine; with virally co-expressed GCN5 acetyltransferase. inhibition, % at 15.6 µM;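 active means every replicate shows inhibition of at least 40%; inconclusive means mean inhibition at least 40% but some replicate below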
# Numbers stand for hits; – = inactive; ? = inconclusive; · = no result shown; + = active, no number; ! = a repeat was not active. A selection: hits, their analogues and other compounds. The true share with any hit is near 3.2%.
SMILES,CaV13 ICDI inh,rRNA inh HTS,GSIS activator,ERAP1 inh,DENV2 CPE rescue,PGC1a acetyl inh
C[C@@H]1CN([C@@H](C)CO)C(=O)c2cc(NC(=O)Cc3ccccc3)ccc2O[C@H]1CN(C)S(=O)(=O)c1cccs1,·,–,–,–,–,–
COc1ccccc1Oc1ccc2c(c1)C(=O)N(c1ccccc1)C2=O,–,·,–,·,·,·
COc1cccc(-c2cc(C(=O)NC3CCCC3)c3ccccc3n2)c1,–,–,–,–,–,–
C=CCOC(=O)C(=O)/C=C/c1ccc(F)cc1,·,·,·,–,–,–
O=C(C[C@@H]1CC[C@@H]2[C@H](COC[C@H](O)CN2Cc2cccc(Cl)c2)O1)N1CCOCC1,·,–,–,–,103,–
Cc1ccc(S(=O)(=O)N[C@H]2CC[C@@H](CCNC(=O)C3CCOCC3)O[C@H]2CO)cc1,·,–,–,–,22,–
O=C(c1c[nH]c(C(=O)C(Cl)(Cl)Cl)c1)c1ccc(F)cc1Cl,–,-35.5,–,–,–,–
C[C@@H]1CN([C@H](C)CO)C(=O)c2cccc(NS(=O)(=O)c3ccc(Cl)cc3)c2O[C@@H]1CN(C)Cc1ccc(C(=O)Nc2ccccc2N)cc1,·,–,–,–,–,–
O=C(c1ccc2c(c1)OCO2)N1CC[C@@H]2[C@H]1c1cc(-c3ccccc3)ccc1N[C@@H]2CO,·,–,–,–,?,–
Clc1ccccc1C1=CC(c2ccco2)n2ncnc2N1 (stereo not given),+,–,–,–,–,–
Cc1c(Cl)cccc1NS(=O)(=O)c1ccc2c(c1)C1C=CCC1C(c1ccc(C(=O)O)cc1)N2 (stereo not given),·,·,·,·,·,107.4
COCC#Cc1ccc2c(c1)O[C@@H](CN(C)Cc1ccncc1)[C@H](C)CN([C@@H](C)CO)S2(=O)=O,·,–,–,–,–,–
CCCNC(=O)Nc1ccc2c(c1)OC[C@H](C)N(C(=O)c1ccccc1F)C[C@@H](C)[C@H](OC)CN(C)C2=O,·,–,–,–,40,–
C[C@@H]1CN([C@@H](C)CO)C(=O)c2cccc(NC(=O)Nc3ccccc3)c2O[C@H]1CN(C)Cc1ccc(Oc2ccccc2)cc1,·,–,–,–,–,–
C[C@@H]1CN([C@H](C)CO)C(=O)c2cc(-c3cccnc3)cnc2O[C@H]1CN(C)C(=O)C1CCCCC1,·,–,–,·,·,–
O=C(CN1CCOCC1)N[C@@H]1CC[C@H](CCNS(=O)(=O)c2ccccc2F)O[C@@H]1CO,·,–,–,·,·,–
CCc1nnc(NC(=O)c2ccc(F)c(S(=O)(=O)N3CCCCC3)c2)s1,–,–,–,–,69,·
COc1ccc(NC(=O)CSc2ccc(-c3ccco3)nn2)cc1OC,–,–,40.8,–,–,–
Oc1ccc(C[C@@H]2CNCCN2CCc2cc(C(F)(F)F)cc(C(F)(F)F)c2)cc1,–,–,–,–,–,·
C[C@@H](O)C#Cc1cnc2c(c1)C(=O)N([C@@H](C)CO)C[C@H](C)[C@H](CN(C)C(=O)c1ccc(F)cc1)O2,·,–,–,–,–,–
CC(=O)c1ccc(OCc2cc(C(=O)N3CCCCC3c3cccnc3)no2)cc1 (stereo not given),–,-28,–,–,–,·
CC(C)NC(=O)Nc1ccc2c(c1)CC(=O)N([C@H](C)CO)C[C@H](C)[C@@H](CN(C)S(=O)(=O)c1ccc(F)cc1)O2,·,–,–,·,·,–
C=CCNC(=O)[C@H]1[C@@H]2C(=O)O[C@@H](c3ccccc3)[C@@H](c3ccccc3)N2[C@@H](c2ccc(OCCO)cc2)[C@]12C(=O)N(C(=O)OCCOC)c1ccc(C#Cc3ccc(OC)cc3)cc12,·,·,·,–,23,–
Cc1ccccc1NC(=O)/C(=C\c1cccs1)NC(=O)c1ccco1,–,·,·,·,·,·
CCCC(O)(CCC)C(=O)NN1CCCCC1,–,–,–,–,–,–
SMILES,CaV13 ICDI inh,rRNA inh HTS,GSIS activator,ERAP1 inh,DENV2 CPE rescue,PGC1a acetyl inh
Cc1ccc(S(=O)(=O)Nc2ccc3c(c2)C(=O)N([C@@H](C)CO)C[C@@H](C)[C@H](CN(C)S(=O)(=O)c2c(C)noc2C)OCCCC[C@H](C)O3)cc1,·,–,–,–,–,–
Cc1nn(C)cc1NC(=O)C[C@@H]1CC[C@@H]2[C@@H](COc3ccc(NC(=O)C4CCC4)cc3C(=O)N2C)O1,·,-15.6,–,·,·,–
C[C@H](CO)N1C[C@H](C)[C@H](CN(C)S(C)(=O)=O)Oc2cc(C#Cc3ccccc3)ccc2S1(=O)=O,·,–,–,–,28,–
C[C@H](CO)N1C[C@H](C)[C@@H](CN(C)Cc2ccncc2)Oc2c(NS(=O)(=O)c3cccs3)cccc2C1=O,–,–,–,–,34!,–
OC(c1ccccc1)(c1nc(-c2cccc(C(F)(F)F)c2)cs1)C(F)(F)F (stereo not given),–,–,106,–,–,–
COc1ccc(NC(=O)Nc2ccc3c(c2)CC(=O)N([C@H](C)CO)C[C@H](C)[C@H](CN(C)S(=O)(=O)c2c(C)noc2C)O3)cc1,·,–,–,–,–,–
COc1ccc(N2C(=O)N3[C@H](c4cccc(C)c4)[C@@H]4C(=O)N(Cc5ccccc5)C(=O)[C@@H]4[C@]3(Cc3ccccc3)C2=O)cc1,–,–,–,–,82.1,·
C[C@H](CO)N1C[C@H](C)[C@H](CN(C)C(=O)Nc2ccc(F)cc2)OCc2ccccc2-c2c(n(C)c3ccccc23)C1=O,–,–,–,–,73!,–
Cc1noc(C)c1NC(=O)N(C)C[C@H]1Oc2ccc(N(C)C)cc2C(=O)N([C@@H](C)CO)C[C@H]1C,·,–,–,–,21.2,–
Cc1nc2c(C)cccc2c(SC(=N)N)c1CC=C(Cl)Cl,–,-20.9,–,–,–,·
C[C@H]1CN([C@@H](C)CO)C(=O)c2c(c3ccccc3n2C)-c2ccccc2CO[C@@H]1CN(C)Cc1cccc2c1OCCCO2,·,·,·,–,–,–
O=C(C[C@H]1CC[C@H]2[C@@H](COC[C@@H](O)CN2Cc2ccc(Oc3ccccc3)cc2)O1)N1CCCCC1,·,–,–,–,24,–
C[C@@H]1CN([C@H](C)CO)C(=O)c2ccccc2-c2ccccc2CO[C@@H]1CN(C)C(=O)[C@H]1CCCN1C,·,–,–,–,79,–
COc1cccc(NC(=O)N2C[C@@H](O)COC[C@H]3O[C@@H](CC(=O)NC4CCC4)CC[C@@H]32)c1,·,–,–,–,–,–
C[C@@H]1CN([C@H](C)CO)S(=O)(=O)c2ccc(-c3ccc(F)cc3)cc2O[C@H]1CN(C)Cc1cccc(F)c1,·,–,57.7,·,·,–
O=C(c1ccc2c(c1)OCO2)N1CCCCN2[C@H](CO)[C@@H](c3ccc(-c4ccccc4)cc3)[C@@H]2C1,·,–,–,–,27,–
CC(=O)Nc1ccc2c(c1)C(=O)N(C)[C@H]1CC[C@H](CC(=O)Nc3c(F)cccc3F)O[C@@H]1CO2,·,–,–,–,–,–
